HT1080 IDH1KD tx – qHTS for induction of synthetic lethality in tumor cells producing 2HG: qHTS for the HT-1080-IDH1KD cell line | HT-1080 IDH1 knockdown viability, ATP luminescence, 48 h | Potency, µM (highest dose often 46.1 µM), inactives show at the highest dose activity, negative = toxicity, usual class: cytotoxic | hit rate 2% among 360,000 | AID 686971, 2013;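 further: 0% = DMSO wells and -100% = cell-free medium wells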
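Knockdown cells (IDH1KD HT-1080) received compounds 2 h after plating at 750 cells/well and were kept 48 h at 37 °C in 5% FBS RPMI. A CellTiter-Glo luminescence read gave % activity for curve fitting.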
TGFb SMAD3 inh – qHTS for Inhibitors of TGF-b; HepG2 CAGA-GFP TGF-b/SMAD3 reporter, GFP fluorescence, 18 h; TGF-beta stimulated, 500 pg/mL final; hit rate 1.2% among 410,000; Potency, µM (titrated, usually from 46.1 µM), without a hit: top-dose activity, negative = inhibition, hits mostly inhibitors; further: on the % scale 0 is the no-effect control and ±100 the full control effect; nearly all actives have a fitted effect of over 65% in size
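Inhibition was scored as loss of TGF-beta-induced (500 pg/mL final, 18 hours, 37 degrees C) GFP in HEPG2 cells carrying a CAGA-GFP reporter, in DMEM with 1% FBS. Well GFP was summed per cell; Activity was normalised to unstimulated and stimulated DMSO wells, then concentration-response fitting.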
HT1080-NT tox – qHTS for induction of synthetic lethality in tumor cells producing 2HG: qHTS for the HT-1080-NT fibrosarcoma cell line | HT-1080-NT fibrosarcoma viability, CellTiter-Glo ATP luminescence, 48 h | Potency, µM (highest dose often 46.1 µM), for inactives: top-dose activity, negative = less viability, actives largely listed as cytotoxic | hit rate 1.6% among 360,000;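 further: NT is the 2HG producing partner of a matched IDH1 knockdown line; 0% = DMSO-treated cells and -100% = media-only wells without cells; nearly all actives have a fitted effect of over 55% in size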
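HT-1080-NT fibrosarcoma cells (2HG-overproducing), 750 cells/well in RPMI with 5% FBS, dosed after 2 h and incubated 48 h at 37C. CellTiter-Glo luminescence normalized to DMSO and no-cell wells; concentration-response curves fitted and classed.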
S2 tox – Viability Counterscreen for Primary qHTS for Inhibitors of ATXN expression; S2 cells (HEK-293 line with an ATXN2-luciferase reporter) viability, CellTiter-Fluor protease fluorescence, 24 h; AID 651635, 2014; Potency, µM (series often up to 56.7 µM), usual class: cytotoxic; hit rate 0.49% among 400,000; further: nearly all actives have a fitted effect of over 40% in size
HepG2 tox – qHTS for Inhibitors of TGF-b: Cytotox Counterscreen. HepG2 CAGA-GFP viability, ATP luminescence, 18 h. Potency, µM (top dose mostly 46.1 µM), without a hit: at the highest dose activity change, negative = cytotoxicity, most hits filed as cytotoxic. hit rate 0.76% among 410,000. AID 588856, 2011
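CellTiter-Glo luminescence gave cytotoxicity after 18 hours at 37 degrees C. The cells were HepG2 CAGA-GFP in 1% FBS DMEM, stimulated with 500 pg/mL TGF-beta after compound addition. %Activity was normalised to no-cell wells (complete cell-killing) and DMSO (no toxicity), and curves were fitted and classified.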
ATXN2 expr inh – Primary qHTS for Inhibitors of ATXN expression. Potency, µM (titrated, usually from 57 µM), for the others: top-dose activity change, negative = inhibition, usual class: inhibitors. HEK-293 ATXN2-luciferase reporter, luminescence, 24 h. hit rate 0.72% among 360,000. AID 1745845, 2022; further: on the % scale 0 is the no-effect control and ±100 the full control effect; nearly all actives have a fitted effect of over 55% in size
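qHTS (up to 57 uM final) was run with 24 h compound exposure of reporter cells at 37 °C. Each well was multiplexed: SteadyGlo luminescence measured ATXN2-luciferase expression after a fluorogenic Gly-Phe-AFC viability readout (25 uM final).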
Active calls of the source: *; i = inactive; ? = inconclusive; · = no result shown; [ ] = remark or other dose. This is a sample that favours compounds with a hit; in the whole collection about 3.8% have one here. The call rests on the fitted dose curve; in most records, active means well fitted curve in the direction sought with a large enough effect; inconclusive means small, poorly fitted or top-dose-only effect, or another doubt; inactive means no such curve, though single readings can be large; an effect the other way counts as inactive or inconclusive. Potency means the concentration at half of the fitted maximal effect.

SMILES	HT1080 IDH1KD tx	TGFb SMAD3 inh	HT1080-NT tox	S2 tox	HepG2 tox	ATXN2 expr inh
C/C(CC(=O)Nc1ccc(Cl)cc1Cl)=N\NC(N)=S	7.9µM*	?	10µM*	i	-26%	5%
Cc1ccc(-c2nn(CC(=O)NCc3cc(-c4nn(C)c(=O)c5ccccc45)ccc3C)c(=O)c3ccccc23)cc1	?	0%	?	13µM*	3.5µM*	11µM*
COc1ccc(C(C)(O)c2nc(-c3ccccc3OC)cs2)cc1 (stereo not drawn)	16µM*	8%	?	i	-24%	-15%
Cc1ccc2nc(C3CCCCC3)c(Cc3ccccc3)n2c1	?	?	?	13µM*	-63%	?
CN(C)c1ccc(-c2cc(NC=O)c3ncc(-c4ccc(F)c(Cl)c4)n3c2)cc1	?	3%	?	i	-6%	-23%
CC(=O)N1N=C2c3ccccc3CCC2C1c1ccc(F)cc1 (stereo not drawn)	21µM*	?	?	·	-26%	1%
Cc1ccc(-c2nc(CCN3C(=O)c4ccccc4C3=O)cs2)cc1	10µM*	41%	?	i	-16%	89%
Nc1nccc(Oc2ccc(NC(=O)c3c[nH]cc(-c4ccc(F)cc4)c3=O)cc2F)c1Cl	·	·	·	·	·	31µM*
CCCSc1nnc2c(n1)OC(c1sccc1C)Nc1ccccc1-2 (stereo not drawn)	·	-8%	·	·	0%	·
C/C(=N\NC(=O)COc1cccc(C)c1)c1ccc2ccccc2c1O	?	5.6µM*	21µM*	i	-59%	?
CC(O)(CS(=O)(=O)Cc1cccc(C(F)(F)F)c1)C(=O)Nc1cccc(C(F)(F)F)c1 (stereo not drawn)	16µM*	?	?	?	-40%	-5%
CC1(C)CC(=O)C2=C(C1)NC(Nc1nc3ccccc3o1)=NC2c1cccc(O)c1 (stereo not drawn)	·	?	·	·	-38%	·
CN(C)CCNc1ccc(-c2nn(C)c(=O)c3ccccc23)cc1[N+](=O)[O-]	15%	-8%	-2%	?	-11%	-6%
CSc1nc(C(=O)N2CCOc3ccc(CN4CCN(Cc5ccccn5)CC4)cc3C2)cs1	·	·	·	i	·	·
O=C(CSc1ncccn1)NCC1Cc2cccc(-c3ncccn3)c2O1 (stereo not drawn)	·	·	·	i	·	·
CCOC(=O)c1c(-c2ccccc2)oc2ccc(OCC(O)CN(C)C)cc12 (stereo not drawn)	15µM*	14µM*	26µM*	?	18µM*	-36%
COc1ccccc1NC(=O)Cn1c(=O)c(CNc2ccccc2)cc2cc(OC)c(OC)cc21	·	1%	·	·	-15%	·
Cc1cccc(-c2ccc3[nH]c4c(c3c2)CCN2C[C@@H]([C@H](C)O)[C@@H](N(C)C(=O)NC3CCCCC3)C[C@@H]42)c1	?	?	?	?	-37%	-12%
Cn1cc([N+](=O)[O-])c(C(=O)Nc2cc(Oc3cccnc3)cc([N+](=O)[O-])c2)n1	18µM*	13µM*	21µM*	?	-83%	-19%
COc1cc2c(cc1OC)CN(CCc1ccc(NC(=O)c3cccc4c(=O)c5cccc(OC)c5[nH]c34)cc1)CC2	·	·	·	·	·	9%
COC(=O)[C@@H]1Cc2c([nH]c3ccccc23)C(C)(C)N1C(=O)CCl	18µM*	?	?	?	-71%	?
O=CNc1ccc(/C=C/c2ccnc3ccccc23)cc1	·	-16%	·	·	-50%	·
COC(=O)C1CCN(Cc2ccc3c(c2)CN(C(=O)c2cc(C)nc(C)n2)CCO3)CC1	·	·	·	i	·	·
Cc1ccc(O)c(-c2cc(-c3ccccc3[N+](=O)[O-])[nH]n2)c1	-11%	?	0%	·	-38%	7%
Cc1c(Cl)cccc1NS(=O)(=O)c1ccc(NS(=O)(=O)c2ccc3c(c2)OCCO3)cc1	·	16µM*	·	i	-42%	?
SMILES	HT1080 IDH1KD tx	TGFb SMAD3 inh	HT1080-NT tox	S2 tox	HepG2 tox	ATXN2 expr inh
C[C@@H](O)[C@H](N)C(=O)O	·	·	·	i	·	4%[25.6 µM]
C[C@@H]1CN([C@@H](C)CO)C(=O)c2cc(NC(=O)CCC(F)(F)F)ccc2O[C@H]1CN(C)Cc1ccc(Cl)c(Cl)c1	23µM*	13µM*	?	?	-85%	?
CSc1ncccc1C(=O)NCC1Cc2cc(F)cc(-c3cncnc3)c2O1 (stereo not drawn)	·	·	·	i	·	·
CC(C)(C)n1ncc2c(=O)n(Cc3ccc(OC(F)(F)F)cc3)cnc21	·	-21%	·	·	-43%	·
CC(C)NC(=S)NNc1ncnc2sc3c(c12)CC(C)(C)OC3	1%	-17%	7%	i	-25%	-13%
Cc1[nH][nH]c(=O)c1C(c1c(C)[nH][nH]c1=O)c1cn(Cc2ccc(Cl)c(Cl)c2)c2ccccc12	?	13µM*	-20%	?	-19%	?
Cc1ccc(CNCc2cn[nH]c2-c2ccc(C)cc2)cc1	·	-17%	·	·	-15%	·
CC(C)(C)n1ncc2c(=O)n(Cc3ccc(C(F)(F)F)cc3)cnc21	·	-23%	·	·	-33%	·
O=C(Nc1ccc2ccccc2c1)c1nc(S(=O)(=O)Cc2ccccc2F)ncc1Cl	·	?	·	·	-62%	·
O=C(CN(c1cccc(C(F)(F)F)c1)S(=O)(=O)c1ccc(Cl)c([N+](=O)[O-])c1)NCc1ccc(F)cc1	?	?	?	32µM*	-47%	?
COc1ccc(NC(=O)C2Cc3c(-c4cccc(C(N)=O)c4)ccnc3O2)cn1 (stereo not drawn)	21µM*	8%	?	i	1%	0%
c1ccc(-c2nc3ccccc3[nH]2)cc1	-8%	-6%	-16%	i	-20%	45%
O=C(CCn1cnc2ccccc21)N/N=C/C=C/c1ccccc1	0%	1%	6%	i	-17%	2%
Cc1ccccc1-c1cccc(CN2CCc3nnc(C(NS(C)(=O)=O)C(C)C)n3CC2)c1 (stereo not drawn)	·	·	·	i	·	·
O=[N+]([O-])c1ccc(Sc2ncccn2)c([N+](=O)[O-])c1	13µM*	?	29µM*	?	20µM*	?
CCOc1ccc(-c2cc(CCCC(=O)Nc3cccc(OC)c3)no2)cc1	18µM*	-15%	?	i	-27%	8.9µM*
Fc1ccc(Nc2nc(NCc3ccccc3)nc3ccsc23)cc1	-25%	?	21µM*	?	13µM*	?
COc1cccc(CNC(=O)C2CCCN(S(=O)(=O)N(C)c3ccc(F)cc3)C2)c1OC (stereo not drawn)	·	?	·	·	-34%	·
